# Test results taken from PubChem BioAssay (NCI).
# Compounds without any hit were thinned out: in the full panel of roughly 83,000, 20% have a hit.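 Cells were grown in 96-well plates and exposed to the test compound at a single concentration for 48 hours; results are reported as percent growth, with values below 10 considered active.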 The source made the active and inactive calls.
# Test system: MDA-MB-435 melanoma
# Assay: NCI-60 one-dose screen, 48 h (100 = growth as untreated, 0 = no growth, -100 = all killed)
# Conditions: 10 µM unless noted
row,Compound,growth
1,Cc1ccc2nc(SCn3nnc4ccccc4c3=O)[nH]c2c1,101% (inactive)
2,C=CCOc1cccc(/C=C/C(=O)c2sc(Nc3cccnc3)nc2C)c1,22.5% (inactive)
3,O=C(Nc1cccc(C(F)(F)F)c1)Nc1ccc(OCc2nnc(-c3ccccc3)o2)c(F)c1,49.4% (inactive)
4,COC(=O)c1ccc(C)cc1,101% (inactive)
5,COc1ccc(-c2nc(-c3nc4ccc(F)cc4[nH]3)cc3c2[nH]c2ccccc23)cc1,27.5% (inactive)
6,CCCC1OC(c2ccc(C(C)C)cc2)OCC1CC (stereo unspecified),105% (inactive)
7,COc1cc(C2C=C(C)N=C3SC=CN32)cc(OC)c1OC (stereo unspecified),98.6% (inactive)
8,CCCCCCCN(CCCCCCC)C(=N)c1ccc(OC)c2ccccc12,-98.7% (active)
9,O=[N+]([O-])c1cccc(-c2cc(-c3cc(Br)ccc3O)[nH]n2)c1,13.5% (inactive)
10,COc1ccc(/C=C2\CCCC3=C2NC(C)=NC3c2ccc(OC)c(OC)c2)cc1OC (stereo unspecified),1.49% (active)
11,COc1cc(Cn2c(-c3nonc3N)nc3ccccc32)ccc1C,-30.6% (active)
12,CCn1c(=O)c2c(=O)c3c4c(oc3oc2c2ccccc21)C(=O)c1ccccc1C4=O,95.9% (inactive)
13,COc1ccc(OC)c(NC(=O)c2cc(S(=O)(=O)N3CCc4ccccc43)ccc2OC)c1,96.1% (inactive)
14,Clc1cccc(Cl)c1Cn1c(-c2cncs2)nc2ccccc21,44.5% (inactive)
15,O=C(Nc1cccc(Cl)c1)c1cc([N+](=O)[O-])ccc1O,60.4% (inactive)
16,O=C(O)c1ccc(-n2c(=O)c3ccccc3c3ccccc3c2=O)cc1,103% (inactive)
